# According to PubChem BioAssay (NCATS):
# Where “and” joins values, the source holds several entries; their conditions need not be identical. Identical values can stand only once. Calls of active or inactive are those of the source. Where a call stands in place of a potency, no number is given. Unless noted, calls follow the shape of the full dose curve.
# Columns and labels:
# [1] = Cell Viability - N2a (AID 540; active = well fitted curve in the direction sought with a large enough effect; inconclusive = small, poorly fitted or top-dose-only effect, or another doubt; inactive = no such curve, though single readings can be large; an effect the other way counts as inactive or inconclusive; also: nearly all actives have a fitted effect of over 45% in size); conditions: N2a mouse neuroblastoma cell viability; activity change, negative = cytotoxicity: at 92.2 µM (top of the series)
# Method in brief: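 CellTiter-Glo ATP luminescence, read 20 min after reagent at room temperature, reported viability following 40 h compound treatment at 37 °C. N2a mouse neuroblastoma cells seeded 1500/well; Hill equation gave AC50.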
# [2] = Cell Viability - NIH 3T3 (AID 541; active = well fitted curve in the direction sought with a large enough effect; inconclusive = small, poorly fitted or top-dose-only effect, or another doubt; inactive = no such curve, though single readings can be large; an effect the other way counts as inactive or inconclusive;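 also: cells exposed to compound for 40 hours; nearly all actives have a fitted effect of over 25% in size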; also: potency is read from the fitted curve at half-maximal effect); conditions: NIH 3T3 cell viability, qHTS; activity change, negative = cytotoxicity: at 92.2 µM (top of the series)
# Method in brief: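 Intracellular ATP (CellTiter-Glo luminescence, 20 min at room temperature) measured after 40 hr compound exposure at 37 °C of 1000 NIH 3T3 mouse fibroblasts/well in complete medium; AC50 derived by Hill-equation modelling of qHTS concentration-response curves.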
# [3] = Cell Viability - SH-SY5Y (AID 544; active = well fitted curve in the direction sought with a large enough effect; inconclusive = small, poorly fitted or top-dose-only effect, or another doubt; inactive = no such curve, though single readings can be large; an effect the other way counts as inactive or inconclusive;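 also: cells exposed to compound for 40 hours; nearly all actives have a fitted effect of over 55% in size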; also: potency is read from the fitted curve at half-maximal effect); conditions: SH-SY5Y neuroblastoma cell viability; viability change, negative = cytotoxic: at 92.2 µM (top of the series)
# Method in brief: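 Cytotoxicity measured via ATP-dependent luciferase luminescence (CellTiter-Glo) following 40 h, 37 °C exposure of 1500 SH-SY5Y cells per well. Concentration-response data were fitted with the standard Hill equation to give AC50.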
# [4] = Cellular Toxicity (caspase-3) Jurkat (AID 655; active = well fitted curve in the direction sought with a large enough effect; inconclusive = small, poorly fitted or top-dose-only effect, or another doubt; inactive = no such curve, though single readings can be large; an effect the other way counts as inactive or inconclusive;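 also: cells exposed to compound for 16 h at 37 °C before reading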); conditions: Jurkat caspase-3 activation, luminescence; caspase-3 activation: at 92.2 µM (top of the series), DMSO = 0%, tamoxifen = 100%
# Method in brief: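 Caspase 3/7 activation is scored as increased luminescence in Jurkat cells cultured with compound for 16 hours in complete medium. AC50 values come from Hill fits of qHTS concentration-response data normalized to DMSO and 100 uM tamoxifen controls.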
# [5] = target: Estrogen receptor (Homo sapiens) (UniProt P03372); test: qHTS assay for small molecule antagonists of estrogen receptor alpha signaling (AID 588513; active = well fitted curve in the direction sought with a large enough effect in the signal ratio, with a control signal flat, not every such curve was filed as active; inconclusive = small, poorly fitted or top-dose-only effect, or effect the other way, or a change in a side signal; inactive = no such curve, though single readings can be large or run the other way; the % refers to the signal ratio; also: potency is read from the fitted curve at half-maximal effect)
# Method in brief: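 Cells were plated at 5000/well and incubated 4 h at 37 C. Compounds were added as 1:2 dilution series, duplicates. 17-beta-estradiol (0.5nM final) was added for 18 h before CCF4 detection.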
# [6] = target: Estrogen receptor (Homo sapiens) (UniProt P03372); test: qHTS assay for small molecule agonists of estrogen receptor alpha signaling (AID 588514); also: nearly all actives have a fitted effect of over 70% in size
# Method in brief: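 EC50 and efficacy came from Hill fits of beta-lactamase reporter signal (CCF4 dye, 2 h at room temperature) scaled between DMSO and 20 nM 17-beta-estradiol. Agonist mode: HEK293 ER-alpha-UAS-bla cells in charcoal/dextran-stripped serum medium, 18 h compound exposure at 37 C.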
# [7] = target: Bile acid receptor (Homo sapiens) (UniProt Q96RI1); test: qHTS assay for small molecule antagonists of farnesoid X receptor signaling (AID 588526)
# Method in brief: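 Antagonist mode: titrated compounds tested against chenodeoxycholic acid stimulation (normalized to 50 uM CDCA and DMSO) in GeneBLAzer HEK293T cells for 16 h. Beta-lactamase read by CCF4 fluorescence; IC50 from Hill fits.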
# [8] = target: Bile acid receptor (Homo sapiens) (UniProt Q96RI1); test: qHTS assay for small molecule agonists of farnesoid X receptor signaling (AID 588527); conditions: HEK293T FXR-UAS-bla, beta-lactamase ratio, 16 h; stronger effect = higher value
# Method in brief: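 Quantitative HTS used FXR-UAS-bla HEK293T cells with 16 h compound incubation at 37 C. EC50 values came from concentration-response curves normalized to chenodeoxycholic acid.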
# [9] = qHTS assay for small molecule antagonists of peroxisome proliferator-activated receptor delta signaling (AID 588535); conditions: HEK293T PPARd-UAS-bla, beta-lactamase FRET ratio, 18 h; 460 nm channel;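 also: cells co-treated with a PPAR-delta agonist as stimulator during compound exposure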
# Method in brief: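 Fluorescence from CCF4-loaded GeneBLAzer PPAR-delta-UAS-bla HEK293T cells (2 hrs RT loading) quantified reporter inhibition after an 18 hr, 37 C compound exposure across a titration.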
# [10] = target: Vitamin D3 receptor (Homo sapiens) (UniProt P11473); test: qHTS assay for small molecule antagonists of vitamin D receptor signaling (AID 588541);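 also: receptor activated by calcitriol during compound treatment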
# Method in brief: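 VDR-UAS-bla HEK293T cells in 2% charcoal-stripped FBS were stimulated with 1-alpha,25-dihydroxyvitamin D3 (3 nM final) plus compound for 16 h at 37 C. The beta-lactamase CCF4 readout was normalized to 50 nM agonist and DMSO, and Hill fits gave IC50.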
# [11] = target: Retinoic acid receptor RXR-alpha (Homo sapiens) (UniProt P19793); test: qHTS assay for small molecule agonists of retinoid X receptor alpha signaling (AID 588544)
# [12] = qHTS assay for small molecule agonists of the antioxidant response element (ARE) signaling pathway (AID 651741; active = well fitted activation curve with a large enough effect in the signal ratio; inconclusive = small, poorly fitted or top-dose-only effect, or effect the other way, or a change in a side signal; the % refers to the signal ratio; also: potency is read from the fitted curve at half-maximal effect)
# Method in brief: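 Stably integrated ARE-beta-lactamase reporter HepG2 cells; 16 h compound incubation, 37 C; LiveBLAzer FRET substrate 2 h at room temperature; fluorescence intensity.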
# [13] = Cell Viability - SK-N-SH (AID 435); conditions: SK-N-SH neuroblastoma cell viability qHTS; also: potency is read from the fitted curve at half-maximal effect
# Method in brief: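 Cells seeded at 1500 per well and incubated 5 hr at 37 °C. Compound added, then 40 hr at 37 °C. CellTiter-Glo added, 20 min at room temperature, luminescence read.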
# [14] = Cell Viability - H-4-II-E (AID 543; active = well fitted curve in the direction sought with a large enough effect; inconclusive = small, poorly fitted or top-dose-only effect, or another doubt; inactive = no such curve, though single readings can be large; an effect the other way counts as inactive or inconclusive;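 also: cells exposed to compound for 40 hours; nearly all actives have a fitted effect of over 35% in size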; also: potency is read from the fitted curve at half-maximal effect)
# Method in brief: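 CellTiter-Glo luminescence (intracellular ATP) measured after 40 h compound exposure at 37 °C in H-4-II-E rat hepatoma cells seeded at 1500/well. Values are AC50s fitted with the standard Hill equation.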
# [15] = target: Glucocorticoid receptor (Homo sapiens) (UniProt P04150); test: qHTS assay for small molecule agonists of glucocorticoid receptor signaling (AID 588532; active = well fitted curve in the direction sought with a large enough effect in the signal ratio, with a control signal flat; inconclusive = small, poorly fitted or top-dose-only effect, or a change in a side signal; inactive = no such curve, though single readings can be large or run the other way; the % refers to the signal ratio); conditions: HeLa MMTV-bla, beta-lactamase ratio, agonist, 18 h; stronger effect = higher value; percent of dexamethasone control, DMSO zero
# Method in brief: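 Cells were plated and rested 3-5 h at 37 C, compounds were added in titration and incubated 18 h, then CCF4 substrate was loaded for 2 h at RT before reading blue/green fluorescence. EC50 came from Hill-equation fitting.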
# [16] = target: Glucocorticoid receptor (Homo sapiens) (UniProt P04150); test: qHTS assay for small molecule antagonists of glucocorticoid receptor signaling (AID 588533; active = well fitted inhibition curve with a large enough effect in the signal ratio, with a control signal flat, not every such curve was filed as active; inconclusive = small, poorly fitted or top-dose-only effect, or effect the other way, or a change in a side signal; the % refers to the signal ratio)
# Method in brief: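 Antagonist-mode qHTS: compound titrations added to GRE-bla HeLa cells, then dexamethasone 2 nM final; 18 h, 37 C. CCF4 FRET fluorescence normalized to dexamethasone and DMSO; IC50 from Hill fit.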
# [17] = target: Peroxisome proliferator-activated receptor delta (Homo sapiens) (UniProt Q03181); test: qHTS assay for small molecule agonists of peroxisome proliferator-activated receptor delta signaling (AID 588534)
# Method in brief: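 Agonist-mode beta-lactamase reporter readout (CCF4 dye, 2 h at RT) after 18 h at 37 °C exposure to a titration; Hill-equation fitting gave EC50 and maximal response.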
# [18] = qHTS assay for small molecule disruptors of the mitochondrial membrane potential - 1 hr assay (AID 651754); also: nearly all actives have a fitted effect of over 35% in size; also: potency is read from the fitted curve at half-maximal effect
# Method in brief: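 Mitochondrial potential in living HepG2 cells after 1 hr compound treatment at 37C was read with Mito-MPS dye added for a further 30 min. Red aggregate and green monomer fluorescence were measured; loss of potential leaves dye as cytoplasmic monomers.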
# [19] = target: Peroxisome proliferator-activated receptor gamma (Homo sapiens) (UniProt P37231); test: qHTS assay for small molecule antagonists of peroxisome proliferator-activated receptor gamma signaling (AID 588537; active = well fitted inhibition curve with a large enough effect in the signal ratio, with a control signal flat, not every such curve was filed as active; inconclusive = small, poorly fitted or top-dose-only effect, or effect the other way, or a change in a side signal; the % refers to the signal ratio;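 also: reporter cells co-stimulated with 50 nM rosiglitazone agonist during compound treatment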)
# Method in brief: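 Fluorescence at 460 and 530 nm (405 nm excitation) reported beta-lactamase cleavage of CCF4 after 2 h room-temperature loading. HEK293 reporter cells in 1% charcoal/dextran-treated FBS had received compound and rosiglitazone for 16 h.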
# [20] = Cell Viability - BJ (AID 421); conditions: BJ fibroblast viability, qHTS;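 also: potency is read from the fitted curve at half-maximal effect; cells exposed to compound for 40 hours at 37 °C before readout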
# Method in brief: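 Quantitative HTS: ATP depletion in BJ cells after 40 hr compound exposure in complete culture medium, detected with CellTiter-Glo; AC50 from standard Hill fits.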
# Sequence of Peroxisome proliferator-activated receptor gamma (Homo sapiens) (P37231 whole entry, looked up): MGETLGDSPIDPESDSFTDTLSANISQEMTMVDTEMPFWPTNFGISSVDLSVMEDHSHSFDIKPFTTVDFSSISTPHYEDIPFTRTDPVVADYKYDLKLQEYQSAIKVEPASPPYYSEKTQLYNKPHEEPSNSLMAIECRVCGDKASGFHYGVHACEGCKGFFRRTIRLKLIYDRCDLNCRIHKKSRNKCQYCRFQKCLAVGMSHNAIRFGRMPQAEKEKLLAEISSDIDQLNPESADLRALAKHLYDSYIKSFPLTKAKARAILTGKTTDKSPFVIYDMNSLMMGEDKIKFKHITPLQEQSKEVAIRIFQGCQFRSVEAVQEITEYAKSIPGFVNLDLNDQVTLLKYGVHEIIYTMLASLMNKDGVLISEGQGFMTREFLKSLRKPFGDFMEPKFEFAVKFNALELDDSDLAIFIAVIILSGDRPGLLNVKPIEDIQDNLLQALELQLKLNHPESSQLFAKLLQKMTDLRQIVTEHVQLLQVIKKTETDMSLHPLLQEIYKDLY
# Sequence of Peroxisome proliferator-activated receptor delta (Homo sapiens) (Q03181 whole entry, looked up): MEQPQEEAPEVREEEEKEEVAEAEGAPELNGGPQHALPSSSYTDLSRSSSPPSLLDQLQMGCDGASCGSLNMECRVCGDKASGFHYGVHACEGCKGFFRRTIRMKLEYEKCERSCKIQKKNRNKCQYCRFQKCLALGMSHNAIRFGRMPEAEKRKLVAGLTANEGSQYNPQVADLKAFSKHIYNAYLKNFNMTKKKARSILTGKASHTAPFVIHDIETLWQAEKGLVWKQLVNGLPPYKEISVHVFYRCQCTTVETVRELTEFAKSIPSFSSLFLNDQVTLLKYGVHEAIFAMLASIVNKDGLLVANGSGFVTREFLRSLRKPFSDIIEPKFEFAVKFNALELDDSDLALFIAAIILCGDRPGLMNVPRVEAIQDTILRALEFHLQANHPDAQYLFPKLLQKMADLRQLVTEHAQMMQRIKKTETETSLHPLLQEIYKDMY
# Sequence of Vitamin D3 receptor (Homo sapiens) (P11473 whole entry, looked up): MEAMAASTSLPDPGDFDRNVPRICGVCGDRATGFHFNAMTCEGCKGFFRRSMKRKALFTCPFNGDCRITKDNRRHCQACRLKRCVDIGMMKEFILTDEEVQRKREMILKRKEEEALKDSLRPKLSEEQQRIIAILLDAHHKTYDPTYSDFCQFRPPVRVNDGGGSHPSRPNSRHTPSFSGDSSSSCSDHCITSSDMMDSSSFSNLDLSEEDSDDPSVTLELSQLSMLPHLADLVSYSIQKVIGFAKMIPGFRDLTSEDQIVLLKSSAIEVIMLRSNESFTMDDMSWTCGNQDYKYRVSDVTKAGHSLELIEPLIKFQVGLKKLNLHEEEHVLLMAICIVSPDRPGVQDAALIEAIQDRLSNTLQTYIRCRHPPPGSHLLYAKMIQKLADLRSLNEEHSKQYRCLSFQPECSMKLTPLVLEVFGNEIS
# Sequence of Glucocorticoid receptor (Homo sapiens) (P04150 whole entry, looked up): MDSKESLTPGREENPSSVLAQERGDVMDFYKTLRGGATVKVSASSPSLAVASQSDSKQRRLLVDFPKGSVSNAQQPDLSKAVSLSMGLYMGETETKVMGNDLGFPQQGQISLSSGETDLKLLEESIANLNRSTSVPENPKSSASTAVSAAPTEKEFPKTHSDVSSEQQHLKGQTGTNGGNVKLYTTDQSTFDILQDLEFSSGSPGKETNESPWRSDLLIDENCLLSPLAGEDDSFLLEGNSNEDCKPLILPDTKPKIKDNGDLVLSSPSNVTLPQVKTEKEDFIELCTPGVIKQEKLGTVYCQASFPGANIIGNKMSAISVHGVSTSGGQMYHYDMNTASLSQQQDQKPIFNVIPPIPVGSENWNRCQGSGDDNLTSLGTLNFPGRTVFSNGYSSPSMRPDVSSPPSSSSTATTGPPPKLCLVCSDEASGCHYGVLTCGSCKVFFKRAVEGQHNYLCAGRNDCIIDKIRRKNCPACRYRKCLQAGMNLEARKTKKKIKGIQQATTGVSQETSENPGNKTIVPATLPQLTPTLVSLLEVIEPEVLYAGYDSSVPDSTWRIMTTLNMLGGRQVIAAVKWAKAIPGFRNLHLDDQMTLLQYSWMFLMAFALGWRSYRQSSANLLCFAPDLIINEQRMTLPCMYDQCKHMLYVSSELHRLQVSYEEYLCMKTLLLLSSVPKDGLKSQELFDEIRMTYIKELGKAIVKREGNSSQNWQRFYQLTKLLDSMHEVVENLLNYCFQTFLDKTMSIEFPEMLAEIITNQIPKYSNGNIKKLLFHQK
# Sequence of Estrogen receptor (Homo sapiens) (P03372 whole entry, looked up): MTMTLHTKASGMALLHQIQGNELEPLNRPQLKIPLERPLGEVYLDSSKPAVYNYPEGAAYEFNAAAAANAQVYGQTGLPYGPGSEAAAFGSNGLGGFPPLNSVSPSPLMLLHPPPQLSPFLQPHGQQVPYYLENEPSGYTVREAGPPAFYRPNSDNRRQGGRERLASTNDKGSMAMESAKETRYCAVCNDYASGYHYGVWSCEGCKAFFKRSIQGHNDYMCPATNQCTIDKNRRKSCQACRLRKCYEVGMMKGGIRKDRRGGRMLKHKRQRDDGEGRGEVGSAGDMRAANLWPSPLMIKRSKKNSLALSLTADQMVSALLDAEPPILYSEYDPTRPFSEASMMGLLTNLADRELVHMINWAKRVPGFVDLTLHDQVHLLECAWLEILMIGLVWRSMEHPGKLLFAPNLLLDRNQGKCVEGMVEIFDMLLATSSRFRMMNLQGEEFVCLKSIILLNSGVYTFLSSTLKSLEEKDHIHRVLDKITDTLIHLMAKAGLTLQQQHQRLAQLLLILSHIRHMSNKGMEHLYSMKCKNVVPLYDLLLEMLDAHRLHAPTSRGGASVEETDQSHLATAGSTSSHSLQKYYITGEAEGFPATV
# Sequence of Bile acid receptor (Homo sapiens) (Q96RI1 whole entry, looked up): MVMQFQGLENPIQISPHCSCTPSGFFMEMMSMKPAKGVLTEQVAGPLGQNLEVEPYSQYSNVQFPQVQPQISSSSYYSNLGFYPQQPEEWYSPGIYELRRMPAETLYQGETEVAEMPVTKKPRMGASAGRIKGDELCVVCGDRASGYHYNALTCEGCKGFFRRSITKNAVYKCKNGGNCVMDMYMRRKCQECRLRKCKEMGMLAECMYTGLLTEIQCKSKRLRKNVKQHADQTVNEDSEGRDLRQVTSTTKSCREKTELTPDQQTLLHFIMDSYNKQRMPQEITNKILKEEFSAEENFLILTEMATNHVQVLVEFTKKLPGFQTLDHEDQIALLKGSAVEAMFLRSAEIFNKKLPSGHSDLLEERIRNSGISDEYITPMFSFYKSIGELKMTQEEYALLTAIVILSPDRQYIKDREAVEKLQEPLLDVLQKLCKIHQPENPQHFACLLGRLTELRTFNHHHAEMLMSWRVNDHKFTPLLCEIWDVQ
# Sequence of Retinoic acid receptor RXR-alpha (Homo sapiens) (P19793 whole entry, looked up): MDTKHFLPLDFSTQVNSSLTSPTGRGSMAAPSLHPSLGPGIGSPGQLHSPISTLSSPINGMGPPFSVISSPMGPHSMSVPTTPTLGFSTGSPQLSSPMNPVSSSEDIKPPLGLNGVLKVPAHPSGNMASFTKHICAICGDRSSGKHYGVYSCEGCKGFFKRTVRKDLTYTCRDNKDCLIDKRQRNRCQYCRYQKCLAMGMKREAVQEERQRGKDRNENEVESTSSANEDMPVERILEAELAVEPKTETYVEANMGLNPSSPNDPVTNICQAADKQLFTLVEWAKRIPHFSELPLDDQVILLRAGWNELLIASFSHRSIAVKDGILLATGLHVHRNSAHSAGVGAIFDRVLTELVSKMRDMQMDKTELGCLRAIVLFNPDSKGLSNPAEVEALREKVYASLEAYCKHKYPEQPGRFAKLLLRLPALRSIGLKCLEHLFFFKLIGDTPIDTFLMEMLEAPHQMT
structure (smiles),measurement,setting,value
O=C(O)c1cccc(Cl)c1,Potency,[1],inactive
same,Potency,[2],inactive
same,Potency,[3],inactive
same,caspase-3 activation,[4],-2.79% (inactive)
same,Potency,[5],inactive
same,Potency,[6],inactive
same,outcome,[7],inactive
same,activation,[8],2.01% (inactive)
same,max response,[9],30.4%
same,outcome,[10],inactive
same,outcome,[11],inactive
same,Potency,[12],inactive
N#CCCCCC#N,Potency,[13],> 92 µM (inactive)
same,Potency,[14],inactive
same,Potency,[3],inactive
same,caspase-3 activation,[4],-0.898% (inactive)
same,outcome,[7],inactive
same,activation,[8],-2.39% (inactive)
same,activation,[15],-2.66% (inactive)
same,outcome,[16],inactive
same,outcome,[17],inactive
same,outcome,[10],inactive
same,Potency,[12],inactive
same,Potency,[18],inactive
Nc1ccc(Oc2ccc(N)cc2)cc1,Potency,[13],> 92 µM (inactive)
same,Potency,[3],inactive
same,caspase-3 activation,[4],3.63% (inactive)
same,activation,[15],-1.85% (inactive) and -6.36% (inactive)
same,outcome,[16],inactive
same,max response,[9],31.7%
same,Potency,[12],inactive
CCC/C=N/O,Potency,[13],> 92 µM (inactive)
same,Potency,[1],inactive
same,Potency,[2],inactive
same,Potency,[14],inactive
same,Potency,[3],inactive
same,caspase-3 activation,[4],-1.14% (inactive)
same,Potency,[5],inactive
same,Potency,[6],inactive
same,outcome,[7],inactive
same,activation,[8],0.311% (inactive)
same,activation,[15],5.99% (inactive)
same,outcome,[16],inactive
same,Potency,[19],inactive
same,outcome,[10],inactive
same,outcome,[11],inactive
same,Potency,[18],inactive
C=CC(=O)OCC(CC)CCCC (centres undefined),Potency,[13],> 92 µM (inactive)
same,Potency,[1],inactive
same,Potency,[2],inactive
same,Potency,[3],inactive
same,caspase-3 activation,[4],-0.0566% (inactive)
same,activation,[15],-0.1% (inactive) and -12.6% (inactive)
same,outcome,[16],inactive
same,outcome,[17],inactive
same,max response,[9],10.4% and 11.2%
same,Potency,[19],inactive
same,outcome,[10],inactive
same,Potency,[12],inactive
same,Potency,[18],inactive
Nc1cc(Cl)cc(C(=O)O)c1Cl,Potency,[13],> 92 µM (inactive)
same,Potency,[1],inactive
same,Potency,[2],inactive
same,Potency,[14],inactive
same,Potency,[3],inactive
same,caspase-3 activation,[4],-0.545% (inactive)
same,outcome,[17],inactive
same,max response,[9],-17.7% and 9.43%
same,Potency,[19],inactive
same,outcome,[11],inactive
same,Potency,[18],inactive
C=CC(=O)OCCO,Potency,[20],> 92 µM (inactive)
same,Potency,[1],inactive
same,Potency,[2],31.6 µM (active)
same,caspase-3 activation,[4],15.3% (inactive)
same,activation,[15],19.7% (inactive)
same,max response,[9],-1.31%
same,outcome,[10],inactive
same,outcome,[11],inactive
same,Potency,[12],37.6 µM (active)
Nc1ccc(-c2ccc(N)c(Cl)c2)cc1Cl,Potency,[13],3.05 µM (active)
same,Potency,[1],inactive
same,Potency,[3],12.6 µM (active)
same,activation,[15],-5.3% (inactive) and -4.62% (inactive)
same,Potency,[19],inactive
same,outcome,[10],inactive
same,Potency,[12],5.31 µM (active) and 12.2 µM (active)
[C-]1=CC=CC1.[C-]1=CC=CC1.[Cl-].[Cl-].[Ti+4],Potency,[1],inactive
same,"activity change, negative = cytotoxicity",[2],-86.5% (active)
CN(C)c1ccc(N)cc1,Potency,[20],28.3 µM (active)
same,Potency,[13],41.7 µM (active)
same,"activity change, negative = cytotoxicity",[2],-87% (active)
same,Potency,[14],50.1 µM (active)
same,"viability change, negative = cytotoxic",[3],-91.2% (active)
same,caspase-3 activation,[4],-4.87% (inactive)
same,Potency,[5],31.6 µM [inconclusive] (active)
same,Potency,[6],inactive
same,outcome,[17],inactive
same,max response,[9],-7.4%
same,Potency,[19],inactive
same,outcome,[10],inactive
same,outcome,[11],inactive
same,Potency,[12],33.5 µM (active)
same,Potency,[18],29.8 µM (active)
